Laboratory results taken from PubChem BioAssay.
Activity calls are given as the source filed them.

Legend:
[1] = test system: PRMT1 (protein arginine N-methyltransferase 1); experiment: PRMT1 binders on small-molecule microarrays, primary screen, biochemical, small-molecule microarray, 635 nm fluorescence (AID 1088); conditions: small-molecule microarray binding, higher = more signal;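 further: binding of Prmt1 protein to compounds spotted on small-molecule microarray slides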
[2] = yeast growth modulation, basal conditions, primary screen, YJM789 clinical isolate, OD600, 24 h (AID 1089);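 further: growth of clinical yeast isolate S. cerevisiae YJM 789 seeded 1000 cells per well; test concentration not given here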; conditions: S. cerevisiae YJM789 growth, higher = more signal, called active from +8 up or from −8 down
[3] = fission yeast growth modulation, primary screen, strain 972, OD600, 24 h, no modulator (AID 1090);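 further: basal condition with compound alone and no growth modifier present; test concentration not given here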; conditions: S. pombe 972 growth, higher = more signal, called active from +8 up or from −8 down
[4] = S. cerevisiae growth modulation with rapamycin, primary screen, strain BY4716, OD600, 96 h (AID 1091); conditions: higher = more signal, called active from +8 up or from −8 down; further: test concentration not given here
[5] = molecular target: Torsin-1A-interacting protein 2 (Homo sapiens) (UniProt Q8NFQ8); experiment: LULL1 binders on small-molecule microarray, primary screen, cell lysate, human LULL1 lysate, 635/667 nm fluorescence (AID 1092); conditions: hLULL1 lysate binding, 635 nm fluorescence, higher = more signal;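 further: probe is lysate of COS7 cells overexpressing human LULL1; score merges per-feature 667 nm fluorescence with signal-to-noise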
Torsin-1A-interacting protein 2 (Homo sapiens), sequence (Q8NFQ8 whole entry, looked up): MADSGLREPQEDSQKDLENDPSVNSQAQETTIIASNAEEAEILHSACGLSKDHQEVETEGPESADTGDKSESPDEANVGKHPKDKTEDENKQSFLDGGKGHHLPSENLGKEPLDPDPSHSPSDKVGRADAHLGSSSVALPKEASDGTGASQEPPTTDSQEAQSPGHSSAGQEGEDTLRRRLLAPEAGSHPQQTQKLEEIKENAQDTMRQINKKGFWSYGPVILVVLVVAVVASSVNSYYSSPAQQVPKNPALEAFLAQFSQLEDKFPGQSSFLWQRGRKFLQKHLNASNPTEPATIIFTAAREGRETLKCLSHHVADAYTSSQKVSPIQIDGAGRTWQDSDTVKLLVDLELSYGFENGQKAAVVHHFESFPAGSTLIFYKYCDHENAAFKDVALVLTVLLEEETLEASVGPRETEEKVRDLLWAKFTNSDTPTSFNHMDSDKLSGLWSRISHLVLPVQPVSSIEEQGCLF

[6] = E. coli growth modulation, two-sided OD650, primary screen, E. coli filamentation project, strain DRC41, 24 h (AID 1093); conditions: OD650, 24 h, higher = more signal, called active from +8 up or from −8 down;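 further: MC1000 strain lacking acrAB efflux and sulA so SOS filamentation is blocked; test concentration not given here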
[7] = small-molecule microarray binders of probe aLefty2, primary screen, biochemical, biotinylated probe, 635/667 nm fluorescence (AID 1094); conditions: higher = more signal;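 further: score merges spot fluorescence near 667 nm with spot signal-to-noise ratio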
[8] = test system: Noggin (protein binding on small-molecule microarray); experiment: Noggin binders on small-molecule microarray, primary screen, biochemical, 635/667 nm fluorescence (AID 1095); conditions: 635 nm fluorescence, higher = more signal;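 further: score merges 667 nm feature fluorescence with signal to noise over triplicate slides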
[9] = molecular target: Neurogenic locus notch homolog protein 3 (Homo sapiens) (UniProt Q9UM47); experiment: NOTCH3 binders on small-molecule microarray, primary screen, biochemical, 635/667 nm fluorescence (AID 1096); conditions: NOTCH3 binding, 635 nm fluorescence, higher = more signal
Neurogenic locus notch homolog protein 3 (Homo sapiens), sequence (Q9UM47 whole entry, looked up): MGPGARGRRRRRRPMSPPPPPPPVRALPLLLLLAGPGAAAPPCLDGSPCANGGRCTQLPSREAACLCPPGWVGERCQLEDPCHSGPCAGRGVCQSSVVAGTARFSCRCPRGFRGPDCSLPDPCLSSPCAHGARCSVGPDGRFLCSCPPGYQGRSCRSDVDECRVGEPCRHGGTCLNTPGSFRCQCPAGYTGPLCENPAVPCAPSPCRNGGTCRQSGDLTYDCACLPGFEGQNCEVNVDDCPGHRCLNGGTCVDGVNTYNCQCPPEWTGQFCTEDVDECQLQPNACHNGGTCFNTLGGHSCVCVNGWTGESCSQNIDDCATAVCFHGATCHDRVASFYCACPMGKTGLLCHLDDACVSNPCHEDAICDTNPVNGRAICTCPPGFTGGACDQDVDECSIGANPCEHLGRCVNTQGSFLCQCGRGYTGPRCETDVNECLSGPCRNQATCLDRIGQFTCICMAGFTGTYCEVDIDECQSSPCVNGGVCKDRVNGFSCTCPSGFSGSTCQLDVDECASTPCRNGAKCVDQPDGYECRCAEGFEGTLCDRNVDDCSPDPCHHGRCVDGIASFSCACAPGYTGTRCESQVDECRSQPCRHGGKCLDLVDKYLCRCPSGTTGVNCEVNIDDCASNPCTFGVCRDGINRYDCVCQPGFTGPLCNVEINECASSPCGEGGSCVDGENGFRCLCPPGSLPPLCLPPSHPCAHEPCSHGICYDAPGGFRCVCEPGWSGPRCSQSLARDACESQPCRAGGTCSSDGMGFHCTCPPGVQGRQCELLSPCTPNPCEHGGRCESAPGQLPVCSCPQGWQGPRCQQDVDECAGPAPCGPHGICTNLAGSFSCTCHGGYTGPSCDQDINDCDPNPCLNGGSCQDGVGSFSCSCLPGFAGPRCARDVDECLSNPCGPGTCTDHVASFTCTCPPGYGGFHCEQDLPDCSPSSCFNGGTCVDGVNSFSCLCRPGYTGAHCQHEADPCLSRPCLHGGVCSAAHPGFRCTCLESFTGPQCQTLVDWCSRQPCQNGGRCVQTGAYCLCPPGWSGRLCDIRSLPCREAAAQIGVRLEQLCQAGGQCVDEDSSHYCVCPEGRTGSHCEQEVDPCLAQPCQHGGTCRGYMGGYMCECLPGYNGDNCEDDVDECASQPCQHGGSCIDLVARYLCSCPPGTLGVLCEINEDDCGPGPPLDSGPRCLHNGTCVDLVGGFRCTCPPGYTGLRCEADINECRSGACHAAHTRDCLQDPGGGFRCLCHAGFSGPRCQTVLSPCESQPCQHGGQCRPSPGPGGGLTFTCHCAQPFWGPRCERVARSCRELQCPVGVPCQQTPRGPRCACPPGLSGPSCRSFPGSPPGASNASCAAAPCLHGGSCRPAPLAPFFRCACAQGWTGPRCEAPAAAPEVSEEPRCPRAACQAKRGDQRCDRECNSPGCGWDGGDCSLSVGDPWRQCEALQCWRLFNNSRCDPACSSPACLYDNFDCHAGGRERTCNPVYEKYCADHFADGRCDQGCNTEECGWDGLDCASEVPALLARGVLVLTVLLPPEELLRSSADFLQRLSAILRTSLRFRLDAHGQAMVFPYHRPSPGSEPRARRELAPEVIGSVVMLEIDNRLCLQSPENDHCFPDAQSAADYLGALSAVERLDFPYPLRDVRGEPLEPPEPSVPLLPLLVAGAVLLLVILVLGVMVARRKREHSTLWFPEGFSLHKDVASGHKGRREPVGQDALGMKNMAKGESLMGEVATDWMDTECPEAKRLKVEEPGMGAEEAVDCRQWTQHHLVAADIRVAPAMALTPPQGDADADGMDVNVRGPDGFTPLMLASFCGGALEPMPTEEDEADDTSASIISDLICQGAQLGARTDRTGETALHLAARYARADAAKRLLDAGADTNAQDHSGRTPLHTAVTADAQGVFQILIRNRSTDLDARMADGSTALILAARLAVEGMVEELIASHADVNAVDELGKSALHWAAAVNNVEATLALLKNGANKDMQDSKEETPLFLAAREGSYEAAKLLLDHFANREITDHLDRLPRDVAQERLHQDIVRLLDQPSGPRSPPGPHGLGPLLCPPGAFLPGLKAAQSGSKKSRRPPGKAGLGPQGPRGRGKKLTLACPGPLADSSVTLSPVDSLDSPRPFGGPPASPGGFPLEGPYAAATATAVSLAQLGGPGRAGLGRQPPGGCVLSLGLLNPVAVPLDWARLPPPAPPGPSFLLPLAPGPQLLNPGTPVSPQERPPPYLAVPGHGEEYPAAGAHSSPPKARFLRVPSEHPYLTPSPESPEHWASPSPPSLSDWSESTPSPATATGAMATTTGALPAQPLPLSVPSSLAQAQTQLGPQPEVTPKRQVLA

[10] = small-molecule microarray binders of probe aEGFR, primary screen, biochemical, biotinylated probe, 635/667 nm fluorescence (AID 1097); conditions: higher = more signal;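 further: probe is a biotinylated anti-EGFR antibody binding compounds printed on slides; score combines fluorescence near 667 nm and signal to noise of each spot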

Row | Structure (SMILES) | composite z-score [1] | z-score [2] | z-score [3] | z-score [4] | composite z-score [5] | z-score [6] | composite z-score [7] | composite z-score [8] | composite z-score [9] | composite z-score [10]
1 | CCOC(=O)C1=C[C@@H](C(C)(C)C)N(S(=O)(=O)c2ccc(C)cc2)[C@H]1c1ccccc1Cl | 1.53 | 0.168 (inactive) | 2.3 (inactive) | 2.15 (inactive) | 2.61 | -0.766 (inactive) | 0.144 | 0.614 | 1.05 | 0.0522
2 | COCCCNC(=O)[C@@]1(Sc2ccc(C)cc2)CC(=O)N(C2CCCCC2)[C@@H]1c1ccc(CO)cc1I | 1.54 | -1.9 (inactive) | -0.128 (inactive) | 0.0267 (inactive) | 2.81 | 0.331 (inactive) | -0.0333 | 0.451 | 1.04 | 0.0944
3 | O=C1NC(=O)C2C1C=CC(C(O)c1cccc(O)c1)N2Nc1ccc(Cl)cc1Cl (stereo not given) | -1.24 | -0.927 (inactive) | 0.765 (inactive) | 0.668 (inactive) | 0.991 | -2.08 (inactive) | 0.0893 | 0.115 | -0.207 | 0.012
4 | CCOC(=O)C1=CC[C@@H](c2ccc(F)cc2)N(S(=O)(=O)c2ccc(C)cc2)[C@H]1c1ccc([N+](=O)[O-])cc1 | 0.518 | 0.342 (inactive) | 1.32 (inactive) | 6.03 (inactive) | 2.5 | 0.543 (inactive) | 0.0322 | -0.234 | 0.73 | -0.0409
5 | CC(C)CNC(=O)[C@@H]1c2ccccc2C(=O)N(C(C)C)[C@H]1c1ccc(CO)cc1 | 0.12 | -1.37 (inactive) | 0.0396 (inactive) | -0.421 (inactive) | 2.33 | 0.794 (inactive) | -0.166 | 0.126 | 0.0151 | -0.246
6 | COc1cc2c(cc1O)C(c1ccc(CN3CCCC3)cc1)N(Cc1ccc([N+](=O)[O-])o1)CC2 (stereo not given) | -0.246 | -0.686 (inactive) | -2.48 (inactive) | -0.604 (inactive) | 1.65 | 0.098 (inactive) | -0.299 | -0.408 | 0.577 | -0.227
7 | COc1ccc([Si](C)(C)[C@H]2[C@H](CCO)O[C@@]3(C(=O)N(Cc4ccccc4)c4ccc(N(C=O)c5ccccc5)cc43)[C@@H]2C)cc1 | 1.57 | -0.347 (inactive) | 1.08 (inactive) | 20.3 (active) | 1.65 | 0.773 (inactive) | -0.182 | 0.513 | 1.09 | -0.0121
8 | COCCOC(=O)N1C(=O)[C@@]2(c3cc(C#CC4(O)CCCCCC4)ccc31)[C@H](c1ccccc1OCCO)N1[C@H](c3ccccc3)[C@H](c3ccccc3)OC(=O)[C@H]1[C@@H]2C(=O)N1CCCCCCC1 | 1.54 | 1.94 (inactive) | 1.26 (inactive) | 3.54 (inactive) | 3.47 | 0.0805 (inactive) | 1.31 | 1.75 | 1.1 | -0.0351
9 | COC(=O)[C@@H]1N=C(c2ccc(OCCCO)cc2)O[C@@H]1c1ccccc1CN=[N+]=[N-] | 1.01 | 0.23 (inactive) | -0.956 (inactive) | -1.14 (inactive) | 1.74 | 1.05 (inactive) | 0.109 | -0.0395 | 0.327 | -0.0802
10 | NCCCC[C@@H]1NC(=O)[C@H]2C[C@@H](C(=O)NCc3ccc(F)cc3)[C@@H](c3ccc(O)cc3)N2C1=O | 1.3 | 0.804 (inactive) | 0.368 (inactive) | 0.656 (inactive) | 3.3 | -0.656 (inactive) | 0.726 | 1.09 | 0.997 | 0.149
11 | C=CCNC(=O)[C@@H]1[C@H]2C(=O)O[C@H](c3ccccc3)[C@H](c3ccccc3)N2[C@H](c2ccc(O)cc2)[C@@]12C(=O)Nc1ccc(C#CC3(O)CCCCCC3)cc12 | 0.994 | 0.154 (inactive) | 0.0674 (inactive) | 0.0489 (inactive) | 1.57 | -0.447 (inactive) | -0.113 | 0.553 | -0.0051 | -0.013
12 | O=C1N(CCS(=O)(=O)c2ccccc2)c2ccccc2[C@@H]2OC(c3ccc(OCCCO)cc3)=N[C@]12CCS(=O)(=O)c1ccccc1 | 1.54 | 0.864 (inactive) | 1.78 (inactive) | 4.01 (inactive) | 3.46 | 0.678 (inactive) | 0.471 | 0.833 | 1.14 | -0.0333
13 | COc1ccc(CCNC(=O)[C@@]2(Sc3ccc(C)cc3)CC(=O)N(Cc3cc(C(F)(F)F)cc(C(F)(F)F)c3)[C@@H]2c2ccc(CO)cc2)cc1 | -0.772 | -1.11 (inactive) | -0.912 (inactive) | -0.683 (inactive) | 0.92 | -0.466 (inactive) | 0.344 | -1.69 | -1.26 | -0.213
14 | CC(C)CNC(=O)[C@@H]1c2ccccc2C(=O)N(Cc2ccccc2)[C@H]1c1ccc(CO)cc1 | 0.586 | -0.416 (inactive) | 0.138 (inactive) | -0.895 (inactive) | 3.22 | -0.73 (inactive) | -0.188 | -0.731 | -0.677 | -0.189
15 | COC(=O)[C@@]1(CCC(=O)OC(C)(C)C)N=C(c2ccc(OCCCO)cc2)O[C@H]1c1ccccc1CN=[N+]=[N-] | 0.373 | 0.0206 (inactive) | 0.646 (inactive) | 9.66 (active) | 1.85 | 1.08 (inactive) | -0.0963 | 0.201 | 0.235 | -0.0418
16 | COc1ccc(NC(=O)O[C@H]2[C@H](OC(=O)Nc3ccc4c(c3)OCO4)[C@H](OC(=O)Nc3ccc4c(c3)OCO4)[C@@H](OC)O[C@@H]2CO)cc1 | 1.54 | 1.87 (inactive) | 1.41 (inactive) | 4.72 (inactive) | 2.96 | 0.212 (inactive) | -0.121 | -0.0137 | 0.569 | -0.0922
17 | CCCCCCc1nc(-c2ccc(OC)nc2)cc2c1[Si](C(C)C)(C(C)C)OC2 | -0.741 | -0.1 (inactive) | -0.283 (inactive) | -0.218 (inactive) | -0.342 | -0.647 (inactive) | -0.143 | -0.374 | -0.123 | -0.24
18 | O=C1C2C=CC(C(O)c3ccc([N+](=O)[O-])cc3)N(Nc3ccccc3)C2C(=O)N1c1ccccc1 (stereo not given) | 0.44 | -0.247 (inactive) | 0.485 (inactive) | 0.495 (inactive) | 2.68 | -0.8 (inactive) | -0.0469 | -0.456 | 1.03 | -0.0509
19 | COCCOC(=O)N1C(=O)[C@@]2(c3cc(C#CC4=CCCCC4)ccc31)[C@H](c1ccc(OCCO)cc1)N1[C@H](c3ccccc3)[C@H](c3ccccc3)OC(=O)[C@H]1[C@@H]2C(=O)N1CCCCCCC1 | 1.54 | -1.06 (inactive) | -0.301 (inactive) | 1.89 (inactive) | 2.96 | 3.25 (inactive) | 1.18 | 1.21 | 1.07 | 0.604
20 | [N-]=[N+]=NCc1ccccc1C[C@]1(C(=O)O)COC(c2ccc(OCCCO)cc2)=N1 | -0.486 | 0.493 (inactive) | 0.612 (inactive) | -0.0738 (inactive) | -0.0986 | 0.398 (inactive) | -0.0252 | -0.389 | -0.614 | -0.0702
21 | COCCOC(=O)N1C(=O)[C@@]2(c3cc(C#Cc4ccc(OC)cc4)ccc31)[C@H](C(=O)N1CCCCCCC1)[C@H]1C(=O)O[C@H](c3ccccc3)[C@H](c3ccccc3)N1[C@@H]2c1ccccc1OCCO | 1.44 | 1.83 (inactive) | 1.44 (inactive) | 3.98 (inactive) | 3.66 | -0.291 (inactive) | 1.63 | 1.91 | 1.12 | 1.02
22 | O=C1OCCC=C[C@H]2OC34C=CCN(CCN5CCOCC5)C(=O)[C@H]3N(CCCO)C(=O)[C@@H]4C12 (stereo not given in full) | 0.0132 | -0.728 (inactive) | -1.14 (inactive) | 0.229 (inactive) | 2.98 | 0.922 (inactive) | -0.257 | -0.293 | 0.329 | -0.166
23 | CCN(CC)c1ccc(N2CC=CC34O[C@@H]5C=CCOC(=O)[C@@H]5[C@H]3C(=O)N(CCCO)[C@@H]4C2=O)cc1 (stereo not given in full) | 0.586 | -0.6 (inactive) | -0.197 (inactive) | -0.298 (inactive) | 1.57 | 1.6 (inactive) | -0.139 | -0.927 | -0.453 | -0.188
24 | C=CCOC(=O)[C@H]1[C@@H]2C(=O)O[C@@H](c3ccccc3)[C@@H](c3ccccc3)N2[C@@H](c2ccc(OCCOC(=O)[C@@H]3C[C@@H]4C(=O)N[C@@H](CC(C)C)C(=O)N4[C@@H]3c3ccc(O)cc3)cc2)[C@]12C(=O)Nc1ccc(I)cc12 | 1.58 | -3.69 (inactive) | 0.698 (inactive) | 3.36 (inactive) | 2.44 | 0.452 (inactive) | -0.103 | 1.23 | 0.752 | 0.006
25 | C=C(CCCC)C(=O)CC[C@H](OC(C)=O)c1ccccc1OCCO | 1.19 | 0.489 (inactive) | -2.03 (inactive) | -0.438 (inactive) | 0.383 | 0.733 (inactive) | -0.12 | 0.0384 | 0.67 | -0.177
26 | O=C1C2C=CC(C(O)c3cccc(O)c3)N(Nc3ccccc3F)C2C(=O)N1c1ccccc1 (stereo not given) | 0.788 | -25 (active) | -8.06 (active) | -1.5 (inactive) | 1.88 | 1.94 (inactive) | -0.192 | -0.171 | 0.552 | -0.13
27 | COCCOC(=O)N1C(=O)[C@@]2(c3cc(C#CCNC(N)=O)ccc31)[C@H](C(=O)NC[C@H](O)c1ccccc1)[C@H]1C(=O)O[C@H](c3ccccc3)[C@H](c3ccccc3)N1[C@@H]2c1ccc(OCCO)cc1 | 1.55 | 2.39 (inactive) | 1.54 (inactive) | 4.57 (inactive) | 2.5 | 0.383 (inactive) | -0.0083 | 0.683 | 1.16 | -0.0828
28 | CC(C)=CCN(C(=O)C#Cc1ccccc1)[C@H](CO)c1ccccc1 | 0.95 | -0.577 (inactive) | -4.9 (inactive) | 36.4 (active) | 1.2 | 0.354 (inactive) | -0.116 | 0.69 | 0.829 | -0.0302
